Results from PubChem BioAssay (NCI).
This is part of a sample that, as a whole, favours compounds with a hit. Of some 83,000 tested, about 20% had one in any assay.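 The test compound was applied at a single concentration to cells in 96-well plates for 48 hours, and percent growth was recorded.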 Unmarked numbers belong to inactive results. Calls of active or inactive are those of the source. How the source made its calls: active means growth percent below 10; inactive means the rest.

test system: SK-MEL-28 melanoma; assay: NCI-60 one-dose screen, 48 h (100 = growth as untreated, 0 = no growth, -100 = all killed); details: 10 µM unless noted

Going from `Cc1nn(-c2ccccc2)c(Oc2ccc(Cl)cc2)c1/C=N\N=c1/sc2ccccc2n1C` to `O=C1Nc2ccccc2/C1=C/c1cn(C(=O)c2ccc(Cl)cc2)c2ccccc12`, the growth falls from 110% to 93%.

First: CC(C)Sc1nc(NNC(N)=S)c(C#N)c(-c2ccc(F)cc2)n1
Second: N#Cc1c(-c2cccc(Cl)c2)cc(-c2cccc(Cl)c2)[nH]c1=O
The growth of the first is higher: 113% for the first, 78.5% for the second.

Compared with `NC(=O)c1ccc[n+](Cc2ccc(Cl)cc2Cl)c1`, `N=c1sc(Cc2ccc(Cl)cc2)cn1CC(=O)c1ccc(F)cc1` is lower in growth: 108% for the first, 87.6% for the second.

Compared with `CCCCCCCC/C=C\CCCCCCCCOc1ccccc1CC(=O)NCC[N+](C)(C)C`, `COc1ccc(-c2csc(C3=C(O)CN(C(C)C)C3=N)n2)cc1OC` is higher in growth: 88.8% for the first, 123% for the second.

Compared with `O=C1/C(=C\c2cccnc2)SC(=S)N1CCc1ccc(O)cc1`, `Cc1cc(O)c(C2=NN(c3ccc(S(N)(=O)=O)cc3)C(c3ccccc3Cl)C2)cc1Cl` (stereo not given) is lower in growth: 71% for the first, 63.2% for the second.

Compared with `COc1ccc(C2C(c3nn[nH]n3)=C(N)Oc3c2ccc2ccccc32)cc1` (stereo not given), `COc1ccc(NC(=O)CSc2nnc(-c3cc(-c4ccc(S(N)(=O)=O)cc4)nc4ccccc34)n2-c2ccccc2)cc1` is higher in growth: 57.4% for the first, 80.6% for the second.

Going from `CCN1CCN(c2cc(C)nc(NCc3cc(Nc4ccnc5cc(Cl)ccc45)ccc3F)n2)CC1` to `C#CCOc1nc(C)cc(C)c1C#N`, the growth rises from 93.3% to 111%.

For `Cn1cc(-c2csc(-c3ccccc3)n2)c2cccnc21`, the growth was -57.4% [100 µM] (active).
